# In the supplement of paper PMC6555819:
# Tests used:
# Assay in all cases: PBM binding z-score (relative to random genomic background probes); higher = stronger binding; sequences stand for … in GC…GCGATTGACAGCGTAGAATGAAGG
# [1] = test system: FXR:RXRa (NR concentration 270 nM, RXRa partner concentration 90 nM)
# Outline: (§1)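 Random background probes are the reference for binding z-scores. These scores derive from regression-normalized fluorescence on custom Agilent 4×180K protein-binding microarrays incubated 1 h with ligand-free nuclear receptor dimers. Binding was detected with antibodies against each partner (one per run).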
# [2] = test system: LXRa:RXRa (NR concentration 270 nM, RXRa partner concentration 90 nM)
# Outline: as §1
# [3] = test system: LXRa homodimer (NR concentration 270 nM)
# Outline: as §1
# [4] = test system: LXRb:RXRa (NR concentration 270 nM, RXRa partner concentration 90 nM)
# Outline: as §1
# [5] = test system: LXRb homodimer (NR concentration 270 nM)
# Outline: as §1
# [6] = test system: PPARa:RXRa (NR concentration 270 nM, RXRa partner concentration 90 nM)
# Outline: as §1
# [7] = test system: PPARg:RXRa (NR concentration 180 nM, RXRa partner concentration 90 nM)
# Outline: as §1
# [8] = test system: PPARg:RXRa 270nM:90nM, anti-RXR (NR concentration 270 nM, RXRa partner concentration 90 nM)
# Outline: as §1
# [9] = test system: PPARg:RXRa 30nM:10nM, anti-RXR (NR concentration 30 nM, RXRa partner concentration 10 nM)
# Outline: as §1
# [10] = test system: PPARg:RXRa 90nM:30nM, anti-RXR (NR concentration 90 nM, RXRa partner concentration 30 nM)
# Outline: as §1
# [11] = test system: PPARg:RXRa DBDmut IVT, anti-RXR (DBD mutation: RXRa K156A/R161A, NR concentration 270 nM, RXRa partner concentration 90 nM)
# Outline: as §1
# [12] = test system: PPARg:RXRa IVT, anti-PPARg (NR concentration 270 nM, RXRa partner concentration 90 nM)
# Outline: as §1
# [13] = test system: PPARg DBDmut:RXRa IVT, anti-PPARg (DBD mutation: PPARg1 K132A/R137A, NR concentration 270 nM, RXRa partner concentration 90 nM)
# Outline: as §1
# [14] = test system: PPARg DBDmut IVT, anti-PPARg (DBD mutation: PPARg1 K132A/R137A, NR concentration 270 nM)
# Outline: as §1
# [15] = test system: PPARg homodimer (NR concentration 180 nM)
# Outline: as §1
# [16] = test system: PXR:RXRa (NR concentration 270 nM, RXRa partner concentration 90 nM)
# Outline: as §1
# [17] = test system: PXR homodimer (NR concentration 270 nM)
# Outline: as §1
# [18] = test system: RARa:RXR (NR concentration 270 nM, RXRa partner concentration 90 nM)
# Outline: as §1
# [19] = test system: RARa homodimer (NR concentration 270 nM)
# Outline: as §1
# [20] = test system: RARb:RXRa (NR concentration 270 nM, RXRa partner concentration 90 nM)
# Outline: as §1
Sequence,PBM binding z-score [1],PBM binding z-score [2],PBM binding z-score [3],PBM binding z-score [4],PBM binding z-score [5],PBM binding z-score [6],PBM binding z-score [7],PBM binding z-score [8],PBM binding z-score [9],PBM binding z-score [10],PBM binding z-score [11],PBM binding z-score [12],PBM binding z-score [13],PBM binding z-score [14],PBM binding z-score [15],PBM binding z-score [16],PBM binding z-score [17],PBM binding z-score [18],PBM binding z-score [19],PBM binding z-score [20]
CCTCGGCGGACAGAAGGTCAGAGCTGTCCGCTTT,1.18,1.29,-0.126,0.771,-1.09,1.64,-0.606,0.898,-0.662,-0.0722,-0.348,-0.163,-2.18,-2.03,0.787,1.26,-0.667,1.57,-0.497,2.52
TAGCCTAGGTAAGATCGGGCCAGTATACGCTATA,-0.504,-0.787,-0.612,-0.831,-1.39,-0.58,0.0812,-0.494,-0.743,-0.292,-0.504,-0.0138,-2.06,-1.02,-0.948,-0.638,-0.73,-0.261,-1.46,-1.22
CTCGAAAGCTCGGTTGAGGTGAGTATACGGATAA,-0.222,-0.554,-0.444,-0.393,-0.608,-0.294,-0.189,-0.312,-0.328,-0.403,-0.672,-0.193,-0.22,-0.607,-0.84,-0.305,-0.679,0.034,-0.648,-0.166
CCGAGTAGGTTACGGGGCATTCAGGCAACGGTGA,0.382,0.612,-0.693,0.593,-0.641,2.14,2.87,3.66,1.1,2.95,3.97,4.11,-0.288,-0.815,0.551,0.0878,-0.35,0.636,-0.584,1.5
ATCTCTAGGTCACCAAGTTCAGTGAATGCCGAAC,4.67,5.17,4.93,3.52,2.23,4.74,7.04,6.1,3.59,5.18,7.23,7.06,2.4,2.04,3.74,5.68,11.1,3.92,2.64,4.82
ATCTCTCGGTAAAAGTTCAGTGAATCCCGAGGAT,0.576,1.16,1.29,1.07,1.12,2.92,3.81,5.71,3.76,6.34,-0.48,1.24,1.23,1.28,1.06,1.92,1.71,0.639,0.811,2.4
AGTCAAAGTTCATCTAGGTAACGTGAGATATGCT,6.5,5.85,4.89,3.81,1.73,4.76,6.65,6.18,3.58,5.42,1.17,3.86,1.73,0.803,2.99,5.36,7.67,3.82,1.48,4.96
CCTACTGGGCCACGAAAGGTCATGGATTCAGTGA,3.62,5.06,3.79,4.07,0.209,4.97,4.97,5.27,2.28,4.77,5.9,6.03,-0.103,-0.148,3.03,5.15,0.707,5.48,1.81,4.27
ACTATTAGATGACTTAGGGCAACCGATACGACGC,0.344,0.353,0.702,0.165,1.14,0.0577,1.25,0.22,0.441,0.295,0.577,0.319,1.54,1.42,1.03,-0.0258,0.554,0.143,1.38,0.885
ACTATTAGTTGAGACGAGGGCAACCCATAGGTTG,0.567,-0.017,-0.102,0.0689,0.34,0.296,0.846,0.162,0.398,0.326,0.0223,0.455,0.5,0.77,0.831,1.31,0.412,0.966,0.536,1.07
AGTCAAAGTTCACTAGGTAACGTAAGATTCAGCT,5.37,5.1,3.04,3.17,1.11,5.11,7.61,6.5,3.74,6.12,2.87,5.16,1.07,1.01,2.38,3.71,2.66,2.74,0.986,4.72
GCAAATAGGTAATACAAGGTGAAAGTCCGATTGT,2.27,2.87,0.422,0.806,-0.48,1.49,1.02,1.19,0.599,0.979,3.46,2.55,0.642,0.68,0.192,0.778,0.202,1.44,0.308,0.635
CCGAGTAGGTTATGGGGCTTTCAGGCAACGGTGA,0.104,0.374,-0.409,0.503,-0.205,1.34,1.69,2.5,0.331,1.54,3.12,2.84,-0.365,-0.667,0.638,-0.191,-0.0344,-0.019,0.153,0.525
GCTATTTGGTCAGTAAAAGGTCACACACCGGTCG,3.6,4.54,5.27,4.71,1.54,4.7,3.46,4.72,2.76,4.46,1.19,3.03,0.901,1.1,3.8,5.12,1.46,5.67,2.38,4.45
